Results on 52 compounds are retold here after article PMC4336329 (PLoS ONE, 2015).

Hit rate of the full screen: of about 310,000 compounds, about 14,000 (4.5%) showed an effect of 50% or more. The effect is printed as a negative number. The sample as a whole holds a higher share of strong results than the screen did.
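Note: peak tail current of the secondary pulse compared with the same well before compound.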

In this assay the target is human ether-à-go-go-related gene (hERG) potassium channel (human, UniProt Q12809). Description: primary screen, population patch clamp on CHO cells stably expressing hERG; higher = less effect of the substance.
Chain of human ether-à-go-go-related gene (hERG) potassium channel (Q12809 whole entry, looked up): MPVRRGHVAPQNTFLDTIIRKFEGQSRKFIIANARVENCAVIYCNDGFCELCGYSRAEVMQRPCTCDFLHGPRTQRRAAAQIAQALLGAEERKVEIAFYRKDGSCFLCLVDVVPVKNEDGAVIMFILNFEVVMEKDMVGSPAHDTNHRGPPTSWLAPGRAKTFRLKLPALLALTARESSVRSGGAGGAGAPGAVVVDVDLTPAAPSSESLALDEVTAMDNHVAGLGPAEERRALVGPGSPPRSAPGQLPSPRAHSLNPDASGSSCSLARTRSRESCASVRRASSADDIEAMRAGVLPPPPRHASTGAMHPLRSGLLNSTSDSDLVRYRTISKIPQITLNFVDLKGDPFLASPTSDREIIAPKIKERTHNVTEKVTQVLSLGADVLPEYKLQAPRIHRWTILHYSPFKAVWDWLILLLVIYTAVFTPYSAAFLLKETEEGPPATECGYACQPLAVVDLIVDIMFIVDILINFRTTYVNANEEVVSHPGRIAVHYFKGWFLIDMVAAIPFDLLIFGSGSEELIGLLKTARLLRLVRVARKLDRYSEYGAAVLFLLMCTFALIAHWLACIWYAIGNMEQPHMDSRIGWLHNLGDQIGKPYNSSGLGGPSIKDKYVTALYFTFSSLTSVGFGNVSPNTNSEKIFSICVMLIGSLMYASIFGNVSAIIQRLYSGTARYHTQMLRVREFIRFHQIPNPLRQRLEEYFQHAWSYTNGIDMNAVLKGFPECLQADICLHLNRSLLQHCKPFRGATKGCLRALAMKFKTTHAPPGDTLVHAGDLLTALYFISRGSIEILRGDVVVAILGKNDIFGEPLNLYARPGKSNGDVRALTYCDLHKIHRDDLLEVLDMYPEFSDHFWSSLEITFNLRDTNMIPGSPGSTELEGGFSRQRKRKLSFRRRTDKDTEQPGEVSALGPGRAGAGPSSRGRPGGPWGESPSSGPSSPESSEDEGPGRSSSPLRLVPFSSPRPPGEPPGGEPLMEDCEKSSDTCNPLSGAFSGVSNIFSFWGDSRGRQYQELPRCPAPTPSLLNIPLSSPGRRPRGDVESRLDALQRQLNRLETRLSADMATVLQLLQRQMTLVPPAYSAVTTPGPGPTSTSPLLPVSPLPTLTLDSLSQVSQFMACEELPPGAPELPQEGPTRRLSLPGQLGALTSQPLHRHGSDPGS
With `CC1CCN(CC(=O)Nc2cccc(C(=O)Nc3cccc(C(F)(F)F)c3)c2)CC1`, the “hERG current change (%, negative = inhibition) at 10uM” value is listed as -37.3%. The result for `Cc1cc2oc(=O)cc(CN3CCN(Cc4ccccc4)CC3)c2cc1Cl` reads -22.8%. In the case of `COc1ccc(C(=O)N/C(=C\c2cccs2)C(=O)N2CCN(C)CC2)cc1OC` it was -56.4%; in that of `CCCCCSc1cc(OC)c(CCN)cc1OC.O=C(O)/C=C\C(=O)O`, -35.9%. The result for `COc1cccc(C(=O)Nc2cc([N+](=O)[O-])ccc2N2CCN(C)CC2)c1` reads -71.7%; that for `CCN(CC)Cc1c(O)ccc2c(=O)c(-c3ccccc3)coc12.Cl`, -1.91%; that for `CCn1c(=O)cc(OCC(=O)N2CCN(c3cccc(C(F)(F)F)c3)CC2)c2ccccc21`, -48.2%.

On to `CC(=O)c1ccc(N(C(=O)Cc2c[nH]c3ccccc23)C(C(=O)NC2CCCCC2)c2cccs2)cc1` (stereo not shown), for which the “hERG current change (%, negative = inhibition) at 10uM” value was determined as 7.81%. For the compound `O=C1N=C(N2CCN(c3ccccc3)CC2)SC1Cc1ccccc1` (stereo not shown), the “hERG current change (%, negative = inhibition) at 10uM” value was -66.4%. Turning to `COC(=O)c1c(C)[nH]c(C)c1-c1ccccc1`, the “hERG current change (%, negative = inhibition) at 10uM” value is reported as -5.37%. `CCN1CCN(c2ccc(NC(=O)c3cccc(F)c3)cc2Cl)CC1`: the “hERG current change (%, negative = inhibition) at 10uM” value is -75.2%.

Turning to `CCCCCCC1CC(C)(C(=O)C[NH2+]c2nncs2)OC1=O.[Br-]` (stereo not shown), the “hERG current change (%, negative = inhibition) at 10uM” value is on record as -66.3%. In the case of `Cc1ccccc1-c1noc(-c2ccccc2C(=O)NCC2CCCO2)n1` (stereo not shown) it was -3.02%. In the case of `O=C(N/C(=C\c1ccc(Br)cc1)C(=O)N1CCOCC1)c1ccccc1Cl` it was -2.31%; in that of `CC(C)NC(=O)[C@H](CSCc1ccccc1)N1Cc2ccccc2C1=O`, -40%. For `OC1(CNCc2cn[nH]c2-c2cc3ccccc3o2)CCCCC1`, the “hERG current change (%, negative = inhibition) at 10uM” value is recorded as -28.7%. In the case of `C=CC[C@]12C[C@@H](OC)C(=O)C=C1O[C@@H](c1ccc(OC)c(OC)c1)[C@H]2C` it was 14.5%; in that of `O=P(O)(c1ccccc1)c1ccccc1O`, -7.16%; in that of `CC(NCC(O)COc1ccccc1)C1COc2ccccc2O1` (stereo not shown), -46.7%. The result for `CN1CCN(/N=C/c2ccc(-c3ccc([N+](=O)[O-])cc3)o2)CC1` reads -66%. The result for `CC1C(=O)N2CCCc3cc(S(=O)(=O)N(C)Cc4ccccc4)cc1c32` (stereo not shown) reads -14.7%; that for `Cc1cc(C(=O)Nc2ccccc2C)n(-c2ccccc2)n1`, 16.5%. As for `O=C(N/C(=C\c1ccco1)C(=O)N1CCC(O)CC1)c1ccccc1`, the “hERG current change (%, negative = inhibition) at 10uM” value turned out to be 27.7%. `CC(=O)Nc1cc(NC(=O)C2C3C=CC(C3)C2C(=O)O)ccc1Cl` (stereo not shown): the “hERG current change (%, negative = inhibition) at 10uM” value was found to be 14.5%.

In the case of `COC(=O)C1=C(c2c(C)noc2C)C[C@@H]2CC[C@H]1N2C(=O)NCCNC(C)=O`, the “hERG current change (%, negative = inhibition) at 10uM” value is reported as 22.2%. In the case of `COc1ccc(CNC(=O)COC(=O)c2ccc(OCc3c(C)noc3C)cc2)cc1OC` it was 13.8%; in that of `CC(c1c(O)c2ccccc2[nH]c1=O)C1(C)CCC(O)C(C)(C)O1` (stereo not shown), -2.48%.

Consider `Cc1ccc(NC(=O)CN(C)C(=O)c2ccc3[nH]c4c(c3c2)CC(C)CC4)cc1` (stereo not shown), for which the “hERG current change (%, negative = inhibition) at 10uM” value is on record as 8.58%. The result for `Cc1ccc(C(=O)Cn2ncsc2=N)cc1` reads -12.5%; that for `COc1cc(CN2CCN(CC3CC3)CC2CCO)cc(OC)c1` (stereo not shown), 2.79%.

With `O=C(CNC(=O)c1ccccc1Br)N/N=C/c1cccs1`, the “hERG current change (%, negative = inhibition) at 10uM” value is listed as 4.8%.

Regarding `CCOC(=O)c1[nH]c2ccc(OC)cc2c1N=CN(C)C`, the “hERG current change (%, negative = inhibition) at 10uM” value was -7.13%. As to `CCOC(=O)CNC(=S)N(Cc1ccccc1)Cc1cccs1`, the “hERG current change (%, negative = inhibition) at 10uM” value amounted to -17.3%. Take `S=c1[nH]nc(-c2ccc(Cl)cc2)n1/N=C/C=C/c1ccco1`: the “hERG current change (%, negative = inhibition) at 10uM” value came out at 15.3%. `CN(C)/C=N/c1ncn(-c2ncc(C(F)(F)F)cc2Cl)n1`: the “hERG current change (%, negative = inhibition) at 10uM” value was 17.5%. In the case of `CCCn1c(SCC(=O)Nc2ccc3c(c2)OCCO3)nnc1-c1ccco1` it was -66.1%.

On to `Cc1ccc(S(=O)(=O)N(C)Cc2nc(-c3ccncc3)no2)cc1`, for which the “hERG current change (%, negative = inhibition) at 10uM” value turned out to be -19.5%. The result for `COC(=O)C1=C(c2ccc(F)cc2OCc2ccccc2)C[C@@H]2CC[C@H]1N2C(=O)NC1CC1` reads -10.4%. In the case of `CCOC(=O)c1cnc2ccc(C(=O)OC)cc2c1NCCc1ccc(OC)c(OC)c1` it was -3.95%; in that of `O=C(NNC(=S)Nc1ccc(Cl)cc1Cl)c1cccnc1`, 8.1%; in that of `CCC(C)(C)n1nnnc1C(c1ccc2ncccc2c1)N1CCN(Cc2ccc3c(c2)OCO3)CC1` (stereo not shown), -69.7%.

Turning to `O=C(/C=C/c1ccccc1)N1CCCN(C(=O)/C=C/c2ccccc2)CC1`, the “hERG current change (%, negative = inhibition) at 10uM” value is on record as -68.5%. In the case of `CCC/C(O)=C1\C(=O)CC(C)(C)CC1=Nc1ccccc1OC`, the “hERG current change (%, negative = inhibition) at 10uM” value came to -13.4%. With `CCN(CC)C(=O)C(=O)N/N=C/c1ccc(F)cc1`, the “hERG current change (%, negative = inhibition) at 10uM” value came to 18.7%. With `O=C(CN(Cc1ccccc1Cl)C(=O)c1csnn1)NCc1ccc(F)cc1`, the “hERG current change (%, negative = inhibition) at 10uM” value was -50.4%. In the case of `O=C(N/C(=C/c1ccc(Br)cc1)C(=O)N1CCCCC1)c1ccccc1F` it was -40.7%; in that of `Cc1cc(C)cc(N(CC(=O)N/N=C/c2ccncc2)S(=O)(=O)c2ccccc2)c1`, -76.9%. The result for `Cc1cc(C)n(-c2nc(N(C)C)nc(N3CCOCC3)n2)n1` reads -6.78%. With `CCN(Cc1ccccc1)C(=O)c1c(-c2ccccc2Cl)noc1C`, the “hERG current change (%, negative = inhibition) at 10uM” value worked out at -9.34%.

As to `c1ccc(COc2ccc(OCCn3cncn3)cc2)cc1`, the “hERG current change (%, negative = inhibition) at 10uM” value is recorded as 4.65%. In the case of `CCc1c(C)nc2ncnn2c1N1CCCC(C(=O)NCCc2ccccc2)C1` (stereo not shown) it was -15.2%. In the case of `Cn1c(=O)c2c(nc(SCCN3CCCCC3)n2C)n(C)c1=O` it was 3.49%.
